Our source for the growth values is PubChem BioAssay (NCI).

Assay in all cases: NCI-60 one-dose screen, 48 h (100 = growth as untreated, 0 = no growth, -100 = all killed)
Holding throughout (conditions): 10 µM unless noted

Test [1] deals with NCI-H23 lung.
The subject of test [2] is NCI-H226 lung.
Test [3] deals with NCI-H322M lung.
The subject of test [4] is HOP-62 NSCLC.
Test [5] relates to NCI-H460 lung.
In test [6] the test system is HOP-92 NSCLC.
Test [7] concerns NCI-H522 lung.
Test [8] relates to A549/ATCC NSCLC.
Test [9] deals with 786-0 renal.
Test [10] has as its system DU-145 prostate.
In test [11] the test system is K-562 leukemia.
Test [12] relates to MALME-3M melanoma.
Test [13] concerns MDA-MB-231 breast.
In test [14] the test system is RXF 393 renal.
The subject of test [15] is SF-268 CNS.
The subject of test [16] is SF-295 CNS.
Test [17] has as its system SF-539 CNS.
Test [18] concerns UACC-257 melanoma.
The subject of test [19] is M14 melanoma.

About 83,000 compounds went through this panel and 20% of them were active in at least one assay; those are over-represented in the sample as a whole.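 Results are percent growth after 48 hours of single-concentration exposure. 100 means growth as in untreated cells, lower positive values show inhibition; negative values down to -100 show cell death.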 Unmarked numbers belong to inactive results. Calls of active or inactive are those of the source. Rule for the calls: active = growth percent below 10; inactive = the rest.

Regarding `CCCCCOC(=O)c1ccc(NC(=O)CNCC(C)C)cc1`, the growth in [1] is 99.4%; in [2], 84.7%; in test [3] it was 91.9%; in [4] it was 85.1%; in test [5], 103%; in test [6], 53.8%. Also, the growth in [7] is 70.1%; in test [8] it was 88.4%; in test [9], 99.9%; in test [10] it was 102%; in test [11], 88.8%; in test [12] it was 107%. The growth in test [13] was 57.7%; in [14] it was 89.7%; in test [15], 95.9%; in test [16], 100%; in test [17], 102%; in [18] it was 99.3%. Further, the growth in test [19] is 97.4%.
On to `CC(C)(C)CC(C)(C)Nc1c(-c2ccc(-c3ccccc3)cc2)nc2cnccn12`, for which the growth in [1] is 91.5%; in [2], 87.4%; in [3], 81.5%; in [4], 79.9%; in [5], 80%; in test [6], 93.3%. Besides, the growth in test [7] was 37.5%; in test [8], 56.4%; in test [9], 80.6%; in test [10] it was 94.9%; in test [11], 62.7%; in test [12], 108%. Also, the growth in test [13] was 90.6%; in test [14] it was 94.4%; in [15], 81.5%; in test [16], 97.6%; in [17], 90.5%; in test [18], 83.3%. Moreover, in test [19], the growth was 89.2%.
As for `COc1cc(-c2cccc([N+](=O)[O-])c2)c(-c2nc(-c3ccccc3)c(-c3ccccc3)n2C2CC2)cc1OC`, the growth was 68% in [1]; 62.5% in test [2]; 71.9% in [3]; 92.6% in test [4]; 55.5% in test [5]; 34.6% in test [6]. Besides, the growth was 44% in [7]; 44.7% in test [8]; 73.3% in test [9]; 87.1% in test [10]; 32.6% in test [11]; 74.2% in test [12]. The growth is 72.4% in [13]; 69.1% in test [14]; 77% in [15]; 42.7% in [16]; 88.5% in test [17]; 56.8% in test [18]. For the same compound, the growth in test [19] was 40%.
On to `Cc1cc(-c2ccccc2)cc(SC#N)[n+]1[O-]`, for which the growth in test [1] was 55.9%; in test [2], 69.4%; in [3], 50.5%; in test [4] it was 40.2%; in [5], 19%; in test [6], 82.2%. Besides, the growth in test [7] is 39.2%; in test [8], 33.7%; in test [9], 41.1%; in test [10], 46.6%; in test [11] it was 16%; in [12] it was 59.3%. In addition, the growth was 52.7% in test [13]; 49.6% in [14]; 43.3% in [15]; 23.2% in [16]; 43.5% in test [17]; 59.2% in test [18]. Besides, the growth in [19] was 19.3%.
Regarding `Cc1ccc2c(n1)C(=O)C(Oc1ccc(F)cc1)=CC2=O`, the growth in test [1] is 94.9%; in test [2] it was 76.5%; in [3], 101%; in [4] it was 125%; in [5] it was 101%; in [6], 123%. The growth was -43.9% (active) in test [7]; 99.4% in test [8]; 107% in [9]; 114% in test [10]; 20% in test [11]; 93.9% in test [12]. For the same compound, the growth in test [13] was 105%; in test [14], 107%; in [15], 90.8%; in test [16], 101%; in test [17], 95.9%; in test [18], 95.5%. Besides, in [19], the growth is 103%.
Consider `COc1ccc(Nc2ncc(Br)c(NCCCNC(=O)C3CCC3)n2)cc1`, for which the growth was 31% in [1]; 21.8% in test [2]; 43.1% in test [3]; 10.9% in test [4]; 19.4% in [5]; 40% in [6]. Moreover, the growth in test [7] was 50.1%; in test [8], 19.8%; in [9], 24.3%; in [10], 38.9%; in test [11] it was 23%; in test [12], 77.7%. Also, the growth in test [13] is -25.7% (active); in [14], -41.2% (active); in test [15] it was 23.4%; in [16], 30.9%; in [17] it was 2.94% (active); in test [18] it was 74.3%. Also, the growth in test [19] is 55.2%.
In the case of `O=C(Oc1ccc[nH]c1=O)c1cc([N+](=O)[O-])cc([N+](=O)[O-])c1`, the growth was 114% in [1]; 104% in test [2]; 98.6% in [3]; 97.2% in test [4]; 111% in test [5]; 146% in [6]. Also, the growth is 116% in test [7]; 77.3% in test [8]; 101% in [9]; 123% in test [10]; 87.1% in test [11]; 156% in test [12]. The growth was 114% in test [13]; 83.3% in test [14]; 116% in test [15]; 113% in test [16]; 99.3% in test [17]; 19.7% in [18]. For the same compound, the growth in test [19] was 101%.
As for `COc1ccc(/C=N/NC(=O)Cn2c(-c3ccc(S(C)(=O)=O)cc3)nc3cc(Cl)ccc32)cc1`, the growth in test [1] was 29.9%; in [2], 57.1%; in [3], 51.4%; in test [4], 30.5%; in test [5] it was 7.74% (active); in test [6] it was 49.3%. Also, the growth is 2.78% (active) in test [7]; 17.4% in [8]; 39.2% in [9]; 14.2% in [10]; 6.93% (active) in [11]; 65.8% in [12]. Besides, the growth in [13] is 12.9%; in test [14] it was 14.9%; in [15], 45.2%; in test [16], 13.4%; in test [17], -14.1% (active); in test [18], 64.4%. The growth in test [19] is 13.5%.
